# FAS-TE inh = FAS thioesterase domain inhibitors, primary screen, biochemical, fluorescence intensity, uHTS. recombinant FAS-TE, OMFH fluorogenic substrate, fluorescence endpoint. inhibition, % at 15 µM. 360,000 compounds, 0.67% hits. AID 602261, 2012;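 active means compounds whose normalised, plate-corrected inhibition of enzyme fluorescence in the single-dose primary screen is 50% or more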;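 further: 0% = DMSO with enzyme and 100% = substrate without enzyme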
# FXN GAA850 act = FXN promoter activators, primary screen, cell-based, luciferase luminescence, HEK293 lucGAA850 | HEK293 lucGAA850 FXN promoter luciferase reporter, 24 h; percent of 10 µM SAHA response | activation, % at 6 µM | 360,000 compounds, 0.56% hits;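 active means activation above the average of all compounds screened plus 3 SD, cutoff fixed separately per campaign, cut at about 7.5% in these data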;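 further: 0% = DMSO wells and 100% = 10 µM SAHA wells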
# KLK7 zymogen act = proKLK7 zymogen activators, primary screen, biochemical, fluorescence intensity; Kallikrein-7 (Homo sapiens), P49862; purified proKLK7, EDANS-DABCYL substrate fluorescence; 100% is mature enzyme control, 0% vehicle; activation, % at 7 µM; 370,000 compounds, 0.9% hits; AID 652039, 2013;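 active means activation above the mean of all tested compounds plus 3 SD, computed per campaign excluding outliers beyond control limits, cut at about 13% in these data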
# SMARCA2 activ = SMARCA2 (BRM) function activators, primary screen, cell-based, luminescence, high throughput | 370,000 compounds, 1% hits | activation, % at 9.1 µM | MG213 cells, MMTV-luciferase reporter, dexamethasone, overnight | AID 652017, 2013; in the data active means activation above about 7.8%;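 further: 0% = vehicle wells and 100% = reference activator wells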
# SMARCA2 conf = SMARCA2 (BRM) function activators, confirmation, cell-based, luminescence, triplicate | activation, % at 9.1 µM | 3,500 compounds, 30% hits | MG213 cells, MMTV-luciferase with dexamethasone, overnight; MG213 cells expressing E1A, Rb sequestered; DMSO wells 0%, reference activator 100% | shares compounds with SMARCA2 activ;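 active means activation above its plate's cutoff, the mean activation of tested wells plus 3 SD, cut at about 7.9% in these data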
# GAL4-VP16 Luc = GAL4-VP16 luciferase reporter activation, counter-screen for SMARCA2 (BRM) activator project, cell-based, pG5luc, luminescence, high throughput; 3,500 compounds, 41% hits; activation, % at 9.1 µM; shares compounds with SMARCA2 activ; HEK293 GAL4-VP16 pG5luc reporter; scaled: DMSO wells 0%, SAHA wells 100%;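 active means activation above the solvent-only control well mean plus 3 SD, averaged across control plates, cut at about 5.2% in these data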
# * marks the source's active call; other numbers are inactive results; nt = no result given; ! = a repeat was not active. Compounds with a hit are over-represented: about 2.9% of the library has one in this group of screens.
SMILES,FAS-TE inh,FXN GAA850 act,KLK7 zymogen act,SMARCA2 activ,SMARCA2 conf,GAL4-VP16 Luc
O=C(NCC1CCCO1)C(=O)c1c[nH]c2ccccc12 (centres undefined),-16,3,1,2,nt,nt
CCCc1nc2oc3c(NCCCN(C)C)ncnc3c2c2c1CCCC2,2,1,0,19*,19*,1
Cc1cccc(COCC(CC(C)C)N2CCN(C(=O)c3ccc(C(F)(F)F)cc3)CCC2=O)c1 (centres undefined),16,3,1,0,nt,nt
Cc1cc(=O)oc2cc(OCC(=O)N3CCCC3)c(Cl)cc12,3,0,11,3,nt,nt
CCN(CCCNC(=O)c1c(C)cc(=O)oc1C)c1ccccc1,17,1,0,-1,nt,nt
Cc1ccc(/C(O)=C2/C(=O)C(=O)N(CCCn3ccnc3)C2c2cccnc2)cc1 (centres undefined),-3,0,-1,2,nt,nt
CN1CCc2c(sc3c2C(=O)NC(c2cccs2)N3)C1 (centres undefined),-13,5,-1,11*,4,2
Cc1nc(SCC(=O)N2CCNC2=O)c(C#N)c(C)c1C,-5,2,1,-3,nt,nt
CC(C)C(=O)Nc1cccc(NC(=O)c2ccc(Cl)cc2Cl)c1,-5,2,0,8.5*,0,3
O=C(c1ccco1)N1CCN(Cc2c(F)cccc2Cl)CC1,-3,2,0,8.8*,7,7.9*
CCOc1ccc(NC(=O)C/C(C)=N/NC(=O)c2cnccn2)cc1,-5,4,0,8.9*,3,3
CN(C)CCNC(=O)c1cccc2[nH]c(-c3ccncc3)nc12,-4,-2,-17,5,nt,nt
Cc1cc(SCC(=O)N(CC(C)C)c2c(N)n(CC(C)C)c(=O)[nH]c2=O)nc2ccccc12,-6,-2,0,0,nt,nt
CCN(CC)c1ccc(/C=N/Nc2nc(C)cc(C)n2)cc1,-2,-1,0,8.1*,-4,1
Cc1ccc(C)c(N2CCN(c3cnn(-c4nc5ccccc5s4)c(=O)c3Cl)CC2)c1,6,6,0,9.3*,4,6.5*
CCOC(=O)N1CCN(c2c(N3CCC(N4CCCCC4)CC3)c(=O)c2=O)CC1,-4,-1,0,8.0*,0,2
CN(C)c1ccc(NC(=O)/C=C/c2ccccc2Cl)cc1,-6,3,0,8.2*,7,11*
CCCCN(C(=O)CCC(=O)Nc1cc(C)on1)C(C(=O)NC(C)(C)C)c1ccccc1Cl (centres undefined),1,1,0,1,nt,nt
c1ccc(-c2ccc3c(n2)CCCN3Cc2ccccn2)cc1,nt,nt,11,8.9*,3,8.7*
O=C(CC1NC(=O)NC1=O)Nc1ccccc1 (centres undefined),-13,0,0,-2,nt,nt
COc1ccc(C(=O)NNc2ccccc2)cc1,-9,1,0,10*,-1,0
CC(=O)Nc1sc(NC(=O)c2ccc([N+](=O)[O-])cc2)nc1-c1cccs1,12,-1,0,9.4*,-5,0
Nc1c(C(=O)O)ccc2c1C(=O)c1ccccc1C2=O,0,0,0,4,nt,nt
CN1N=C(/C=C/c2ccccc2)CCC1=O,-3,6,0,7,nt,nt
O=C(Nc1ccccc1)Nc1nccs1,-4,-1,0,9.0*,4,3
N#Cc1c(NC(=O)C2CC2)sc2c1CCCCC2,5,6,2,8.9*,7,7.4*
COc1ccc(NS(=O)(=O)c2cccc(C(=O)NNC(=O)CNC(=O)c3ccccc3F)c2)cc1,-5,-1,0,8.2*,-4,0
COc1ccc(Nc2nc3cc(-c4sccc4C)sc3c(=O)n2C)cc1OC,16,-2,-1,9.3*,4,8.4*

# Compound activity deposited in PubChem BioAssay by several laboratories.
